Assay results from PubChem BioAssay (NCI).
The panel holds about 83,000 compounds, 20% with a hit somewhere; the sample as a whole holds those more often.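 The endpoint reported here, percent growth, reads 100 for growth as untreated, 0 for no net growth and -100 for all cells dead.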 Unmarked numbers belong to inactive results. Calls of active or inactive are those of the source. Rule for the calls: active = growth percent below 10; inactive = the rest.

System: T-47D breast
Experiment: NCI-60 one-dose screen, 48 h (100 = growth as untreated, 0 = no growth, -100 = all killed)
Settings: 10 µM unless noted

**Q.** For COc1ccc(/C=C/c2nc(-c3n[nH]c(=O)n3-c3ccccc3)c3ccccc3n2)cc1, which growth is on record?
**A.** 89.3%

**Q.** For COc1ccc(-c2n[nH]nc2-c2csc3ccccc23)cc1OC, which growth is on record?
**A.** 28.5%

**Q.** With CSc1nc(-c2cccc(NC(=O)CCl)c2)c(C#N)c(=O)n1C as the compound, how does the growth read?
**A.** 34.5%

**Q.** With Cc1cc(C)c2nc3nc(C)cc(C)c3c(N)c2c1 as the compound, how does the growth read?
**A.** 37.8%

**Q.** For Cc1nn(-c2cc(=O)[nH]c3ccccc23)c(N)c1C#N, which growth is on record?
**A.** 104%

**Q.** For CCOC(=O)c1c(C(=O)OCC)c2cc(-c3ccn4c(C(=O)c5ccccc5)c(C(=O)OCC)c(C(=O)OCC)c4c3)ccn2c1C(=O)c1ccccc1, which growth is on record?
**A.** 82.5%

**Q.** CNC(=O)c1cc(Oc2ccc(NC(=O)Nc3ccc(Cl)c(SC)c3)c(F)c2)ccn1 was tested. Which growth did it give?
**A.** -3.32% (active)

**Q.** How did the growth turn out when O=c1nc2oc3ccc4ccccc4c3cc-2s1 was run?
**A.** 12.6%

**Q.** For CN(C)C(=S)N=Nc1c(O)[nH]c2ccccc12, which growth is on record?
**A.** 25%

**Q.** For CC(=O)O[C@H]1CC[C@]2(C)[C@H]3CC=C4[C@@H]5CC(C)(C)CC[C@]5(C(=O)NCCNCCN)CC[C@@]4(C)[C@]3(C)CC[C@H]2C1(C)C, which growth is on record?
**A.** -46.5% (active)

**Q.** O=C1c2cc3c(cc2-c2c1c1ccc(F)cc1c(=O)n2CCCNCCO)OCO3 was tested. Which growth did it give?
**A.** -17.7% (active)

**Q.** COc1cc(/C=C/C(=O)c2c(C)oc3nc[nH]c(=O)c23)cc(OC)c1OC was tested. Which growth did it give?
**A.** 58.9%

**Q.** With COC[C@H](C)n1c(C2CCOCC2)nc2cnc3cc(-c4c(C)noc4C)c(OC)cc3c21 as the compound, how does the growth read?
**A.** 37.9%

**Q.** With Cn1cc(-c2nonc2-c2c[nH]c3ccc(F)cc23)c2cccnc21 as the compound, how does the growth read?
**A.** 16.2%

**Q.** For COc1cc2c(cc1-c1c(C)noc1C)ncc1nc(C3CCOCC3)n([C@H](C)COC(F)F)c12, which growth is on record?
**A.** 46%

**Q.** With CC1=C[C@H]2c3c(c(O)c(O)c4oc5cc(O)ccc5c(=O)c34)[C@H](c3cc(O)c(O)c4oc5cc(O)ccc5c(=O)c34)[C@H]2C(C)(C)C1 as the compound, how does the growth read?
**A.** 18.1%

**Q.** Which growth does the source give for COc1cc(-c2nn(-c3ccc(Br)cc3)cc2C(=O)O)ccc1O here?
**A.** 98.5%

**Q.** How did the growth turn out when COc1cc(C2CC(=O)c3ccccc3N2)cc(OC)c1OC (centres undefined) was run?
**A.** 92.6%

**Q.** Which growth does the source give for CC1=NN(c2nc(-c3ccc(Cl)cc3)c(C#N)c(N3CCOCC3)n2)C(=O)C1 here?
**A.** 93.3%

**Q.** For COCCNc1ccc2c3c(cccc13)C(=O)N(CCN(C)C)C2=O, which growth is on record?
**A.** -10.9% (active)

**Q.** How did the growth turn out when CCOC(=O)c1cc(C(=O)c2ccc(O)c(O)c2)n2ccc(-c3ccn4c(C(=O)c5ccc(O)c(O)c5)cc(C(=O)OCC)c4c3)cc12 was run?
**A.** 77.4%

**Q.** Which growth does the source give for CCN=C1C=CC(=C(c2ccc(N)cc2)c2ccc(N(CC)CC)c(C)c2)C=C1 here?
**A.** 1.14% (active)

**Q.** With COc1ccc(/C=C\c2cc(OC)c(OC)c(OC)c2)cc1OC(=O)c1cccc(Cn2cc(CCOC(=O)[C@H](N)Cc3cn(C)c4ccccc34)nn2)c1 as the compound, how does the growth read?
**A.** 70.2%

**Q.** Cc1cc(N2CCSCC2)nc(NC2CCCC(Nc3ccnc4cc(Cl)ccc34)C2)n1 (centres undefined) was tested. Which growth did it give?
**A.** -37.2% (active)

**Q.** Which growth does the source give for CSc1nc(NCCO)c(C#N)c(-c2cccc([N+](=O)[O-])c2)n1 here?
**A.** 94.1%

**Q.** Cc1ccc(C2=NN3C(C2)c2cc(Br)ccc2OC32CCN(Cc3ccccc3)CC2)o1 (centres undefined) was tested. Which growth did it give?
**A.** 86.6%

**Q.** For COc1ccc(/C=C(\C#N)C(=O)Nc2cccc(Nc3nc(SC)nc(-c4cccc([N+](=O)[O-])c4)c3C#N)c2)cc1OC, which growth is on record?
**A.** 87%

**Q.** Which growth does the source give for CCN(CC)CCCCNc1c2ccc(Cl)cc2nc2ccc(OC)cc12 here?
**A.** -16.9% (active)

**Q.** How did the growth turn out when O=C(/C=C/c1cc(CN2CCOCC2)c(O)c2ncccc12)c1cc(CN2CCOCC2)c(O)c2ncccc12 was run?
**A.** 7.07% (active)

**Q.** For COc1cc(-c2nc3ccccc3[nH]2)ccc1OCC(=O)N=Nc1c(O)[nH]c2ccc(Cl)cc12, which growth is on record?
**A.** -52% (active)

**Q.** Which growth does the source give for COc1ccc(-n2nc(C)c3c(Nc4ccc(NC(=O)Nc5cc(C(F)(F)F)ccc5F)cc4)ncnc32)cc1 here?
**A.** 11.8%

**Q.** Which growth does the source give for COc1cc(-c2nc3cc(Cl)c(Cl)cc3[nH]2)ccc1OCC(=O)N=Nc1c(O)[nH]c2ccccc12 here?
**A.** -63.4% (active)

**Q.** For CN(C)CCN1C(=O)c2cccc3c(N)ccc(c23)C1=O, which growth is on record?
**A.** -2.59% (active)

**Q.** With Cc1nc2ccccc2n1C(=O)C[C@@H]1NC(=S)NC1=O as the compound, how does the growth read?
**A.** 96.7%

**Q.** How did the growth turn out when CCN(CC)c1ccc(-c2cc(-c3cc(OC)c(OC)c(OC)c3)nc(N3CCOCC3)c2C#N)cc1 was run?
**A.** 22.2%

**Q.** How did the growth turn out when O=C1c2cc3c(cc2-c2c1c1cc(F)c(F)cc1c(=O)n2CCCn1ccnc1)OCO3 was run?
**A.** 4.88% (active)

**Q.** With O=C(Cn1cccc(Nc2ccccc2)c1=O)Nc1ccccc1 as the compound, how does the growth read?
**A.** 93.9%

**Q.** For COc1cc(-c2nc3ccccc3[nH]2)ccc1OCc1nnc(-c2ccc(CC(C)C)cc2)o1, which growth is on record?
**A.** 57.2%

**Q.** How did the growth turn out when FC(F)(F)c1ccc(-c2cn3nc(-c4c[nH]c5ccc(Br)cc45)sc3n2)cc1 was run?
**A.** 67.6%
